The list is not random: actives were taken first. Their share in the collection is about 19%.
HepG2 tox – counter-screen for TGF-b inhibitors: cytotoxicity in HepG2 cells | Potency, µM (highest dose often 46.1 µM), usual class: cytotoxic | 410,000 compounds, 0.76% hits | HepG2 CAGA-GFP viability, ATP luminescence, 18 h | AID 588856
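CellTiter-Glo luminescence gave cytotoxicity after 18 hours at 37 degrees C. The cells were HepG2 CAGA-GFP in 1% FBS DMEM, stimulated with 500 pg/mL TGF-beta after compound addition. %Activity was normalised to no-cell wells (complete cell-killing) and DMSO (no toxicity), and curves were fitted and classified.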
DT40 TDP1 no CPT – qHTS for Inhibitors of human tyrosyl-DNA phosphodiesterase 1 (TDP1): qHTS in cells in absence of CPT; DT40 Tdp1-/- hTDP1 cells, no CPT, ATP luminescence, 48 h; Potency, µM (series often up to 46.2 µM), hits mostly inhibitors; 420,000 compounds, 15% hits; AID 686978, 2013; note: nearly all actives have a fitted effect of over 55% in size
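No-CPT arm: Tdp1-/-;hTDP1 DT40 cells (400/well) plus compounds, incubated ≥48 hr at 37 °C. Readout CellTiter-Glo luminescence.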
IL-1B inflam inh – blocks inflammasome-driven IL-1 beta release; THP-1 LPS/ATP IL-1B secretion, AlphaLISA, 16 h; stronger effect = lower value; activity change, % at 57.5 µM; 360,000 compounds, 4.7% hits; AID 743279; in the data active = activity change below about -50%; inconclusive = mostly about -30% to -49%
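Secreted IL-1B measured by AlphaLISA bead assay after 16 h compound exposure of THP-1 cells; compounds (final up to 57.5 uM) added 1 h before LPS (250 ng/mL) and ATP (1.25 mM) stimulation; lower signal means less secretion.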
TDP1 inh – blocks human tyrosyl-DNA phosphodiesterase 1; recombinant TDP1, AlphaScreen DNA substrate cleavage; Potency, µM (highest dose often 130 µM), hits mostly inhibitors; 350,000 compounds, 0.28% hits; note: nearly all actives have a fitted effect of over 40% in size
Target sequence (Q9NUW8 whole entry, looked up): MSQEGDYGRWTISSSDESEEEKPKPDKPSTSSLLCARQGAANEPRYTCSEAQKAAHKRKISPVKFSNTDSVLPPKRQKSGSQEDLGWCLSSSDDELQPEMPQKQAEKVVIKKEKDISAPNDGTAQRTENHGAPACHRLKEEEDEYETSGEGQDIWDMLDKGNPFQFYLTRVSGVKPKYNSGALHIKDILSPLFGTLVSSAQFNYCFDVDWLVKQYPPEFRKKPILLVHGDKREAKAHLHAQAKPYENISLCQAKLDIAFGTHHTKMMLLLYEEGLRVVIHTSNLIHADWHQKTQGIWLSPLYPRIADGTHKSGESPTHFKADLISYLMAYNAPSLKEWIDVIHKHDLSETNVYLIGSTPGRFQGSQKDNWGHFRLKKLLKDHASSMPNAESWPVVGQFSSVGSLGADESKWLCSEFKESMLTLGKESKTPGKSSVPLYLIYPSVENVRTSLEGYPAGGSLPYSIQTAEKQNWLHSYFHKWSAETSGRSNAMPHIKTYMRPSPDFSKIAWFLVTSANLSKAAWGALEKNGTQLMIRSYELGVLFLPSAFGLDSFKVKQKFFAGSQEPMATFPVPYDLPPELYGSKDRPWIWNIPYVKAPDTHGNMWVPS
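Recombinant E. coli-expressed Tdp1 (1 nM) preincubated with compound 15 min at RT, then 5'-biotin/3'-phosphotyrosine-FITC DNA substrate (15 nM) added for 5 min. AlphaScreen beads (10 ug/ml) added, 10 min RT; tyrosine-FITC cleavage read as signal loss.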
TGFb SMAD3 inh – inhibitors of TGF-b signaling; Potency, µM (doses to about 46.1 µM), usual class: inhibitors; AID 588855; 410,000 compounds, 1.2% hits; HepG2 CAGA-GFP TGF-b/SMAD3 reporter, GFP fluorescence, 18 h; TGF-beta stimulated, 500 pg/mL final; note: nearly all actives have a fitted effect of over 65% in size
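HEPG2 CAGA-GFP cells (1000/well, DMEM with 1% FBS) were pre-incubated 2 h at 37 degrees C, given compound by pin tool, then stimulated with TGF-beta at 500 pg/mL final for 18 h before per-cell GFP fluorescence imaging.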
DT40 TDP1 CPT – growth inhibition of DT40 Tdp1-/-;hTDP1 cells with camptothecin (screen for TDP1 inhibitors) | chicken DT40 Tdp1-/-;hTDP1 cells + 20 nM CPT, ATP luminescence, 48 h | Potency, µM (titrated, usually from 46.2 µM), most hits filed as inhibitors | 420,000 compounds, 12% hits | AID 686979; note: nearly all actives have a fitted effect of over 55% in size
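Cell growth measured by CellTiter-Glo luminescence after a minimum 48 h, 37 C compound exposure with 20 nM CPT in Tdp1-knockout DT40 cells stably expressing hTDP1, seeded 400/well; qHTS titration format.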
Hits are given with their value; – = inactive; ? = inconclusive; · = no result shown; [ ] = another dose, or the depositor's remark. Unless noted, calls come from the whole dose curve; as a rule, active = well fitted curve in the direction sought with a large enough effect; inconclusive = small, poorly fitted or top-dose-only effect, or another doubt; inactive = no such curve, though single readings can be large; an effect the other way counts as inactive or inconclusive.

SMILES | HepG2 tox | DT40 TDP1 no CPT | IL-1B inflam inh | TDP1 inh | TGFb SMAD3 inh | DT40 TDP1 CPT
O=c1cc(-c2ccncc2)oc2ccccc12 | – | ? | -77 | – | – | –
COCCn1ccc2c(OCC(=O)Nc3cccc(OC)c3)cccc2c1=O | – | 15µM | · | – | – | ?
O=S(=O)(Nc1ccc(S(=O)(=O)N2CCOCC2)cc1)c1ccccc1 | – | – | – | – | – | –
CCN1C(=O)S/C(=C\c2ccc(N3CCOCC3)cc2C)C1=O | – | 16µM | -54 | – | – | 15µM
O=C(CC12CC3CC(CC(Br)(C3)C1)C2)NC1CCCC1 | – | – | – | · | – | –
COC(=O)c1cnn(-c2nc(OC)cc(OC)n2)c1C | – | ? | – | – | – | –
Cn1c(CCNC(=O)c2ccco2)nc2cc(NC(=O)COc3ccc(Cl)cc3)ccc21 | – | – | · | – | – | –
CC(=O)Nc1ncc(Cc2cccc(Cl)c2)s1 | – | – | – | – | – | –
CCC(=O)c1ccc(OCC(=O)Nc2ccccc2C(=O)N2CCCCC2)cc1 | – | 16µM | -62 | –[0.505 µM] | – | ?
N#Cc1ccc(-c2nc3c4ccccc4ccn3c2Cc2ccsc2)cc1 | · | 13µM | – | · | · | 13µM
COC(=O)c1ccc(-n2nnnc2SCC(=O)Nc2ccccc2C(=O)OC)cc1 | – | ? | – | – | – | ?
O=C(OCC#CCSc1nnc(-c2cccc3ccccc23)o1)c1cccc(F)c1 | · | · | · | – | · | ·
CCOC(=O)N1CCC(NC(=O)c2cc3c(-c4cccc(OC)c4)nn(C)c3s2)CC1 | – | ? | – | – | – | 23µM
CCOC(=O)N1CCC(NC(=O)c2ccc3c(c2)N(Cc2ccccc2)CCS3)CC1 | – | 15µM | – | – | – | 18µM
COc1ccc2c(c1)c1c(c(=O)n(-c3ccccc3C)c(=O)n1C)n2C | – | – | · | – | – | –
CCn1c(C)c(C(=O)c2ccccc2)c(C#N)c1C(=O)O | – | – | – | · | ? | ?
Cc1ccc(Cl)cc1N1C(=O)CC(Sc2ccccc2N)C1=O (stereo not given) | – | – | – | · | – | –
COc1ncnc2c1ncn2CCCNCC(c1ccccc1)c1ccccc1 | – | 18.4µM | – | · | – | 23.1µM
COc1cc(C=CC(=O)c2cc(OC)c(OC)c(OC)c2)cc(OC)c1OC | – | 5.8µM | – | · | 11µM | 5.8µM
CC(=O)Nc1ccc(-c2csc(NC(=O)c3ccc(C)o3)n2)cc1 | – | 9.2µM | ? | – | – | 13µM
Cc1cc(C)c(SSc2nnnn2-c2ccccc2)c(C)c1 | – | ? | – | · | – | ?
Cc1cc(C)c(C)c(S(=O)(=O)N2CCC(C(=O)Nc3ccncc3)CC2)c1C | – | 8.2µM | – | – | – | ?
COCCNC(=S)NN=C1CCCCC1 | – | 5.17µM | – | – | – | 5.17µM
CCc1ccc(NC(=O)CCCc2nnc3n(C(C)CC)c(=O)c4sccc4n23)cc1 (stereo not given) | – | – | · | – | ? | –
Cc1[nH]c2ccccc2c1C(=O)COC(=O)c1ccccc1O | – | – | – | – | – | –
SMILES | HepG2 tox | DT40 TDP1 no CPT | IL-1B inflam inh | TDP1 inh | TGFb SMAD3 inh | DT40 TDP1 CPT
O=C(C1CC1)N1CCC(c2nc(-c3ccc(S(=O)(=O)N4CCCC4)cc3)no2)CC1 | – | 21µM | – | – | ? | ?
N#Cc1ccccc1Oc1ccccc1C=O | – | 16µM | – | – | – | ?
CCCn1c2ccccc2c2cnn(CC(=O)NCCc3ccc(OCC)cc3)c(=O)c21 | – | 23µM | · | – | – | ?
CC(=O)OC1CC[C@]2(C)C(=CCC3C4CCC(C(C)CCCC(C)C)[C@]4(C)CCC32)C1 (stereo not given in full) | · | – | · | – | · | –
COc1ccc(NS(=O)(=O)c2ccc(S(=O)(=O)N3CCCC3)cc2)cc1 | – | 21µM | – | – | – | ?
CCOC(=O)CNC(=O)C1CCCN(c2ncccn2)C1 (stereo not given) | – | – | – | – | – | 29µM
CCN(CC)S(=O)(=O)c1ccc2[nH]cc(C(=O)NCCc3ccc(OC)c(OC)c3)c(=O)c2c1 | – | ? | – | – | – | –
CN(c1ccccc1)S(=O)(=O)c1cccc(NC(=O)c2ccc3ncsc3c2)c1 | – | ? | -69 | – | ? | 10µM
Cc1ccc(N2CCN(c3cc(C)nc4c(-c5ccc(Cl)cc5)c(C)nn34)CC2C)cc1 (stereo not given) | – | – | · | – | – | –
COc1ccc2[nH]c3c(c2c1)CCN1C(=O)C(CC(=O)NCC24CC5CC(CC(C5)C2)C4)C[C@H](C(=O)N(C(C)C)C(C)C)[C@@]31C (stereo not given in full) | – | ? | -71.8 | – | 11.2µM | ?
COc1ccc(-c2noc3c2-c2nc(-c4c(F)cccc4F)sc2CC3)cc1 | – | – | – | · | – | –
CO/N=C/c1c(-c2ccc(Cl)cc2)nc2cc(C)ccn12 | – | ? | -52.3 | – | – | ?
CCc1nc2ccccc2n1CC(=O)OCC(=O)N(CC(C)C)c1c(N)n(Cc2ccccc2)c(=O)[nH]c1=O | – | – | – | –[0.505 µM] | – | –
COc1ccc(CCNCC(=O)Nc2ccc(C)c(S(=O)(=O)N(C)C)c2)cc1 | – | 4.6µM | -76 | – | – | –
C=CCC[C@H](Cc1ccc(F)cc1)C(=O)OC[C@@H](C)NC(=O)[C@@H](CC=C)CC(=O)N[C@@H](CO)Cc1ccccc1 | – | 14.6µM | – | – | – | ?
COc1ccc(NC(=O)CSc2nc3scc(C)c3c(=O)[nH]2)cc1 | – | – | – | – | – | –
CCOC(=O)N1CCc2cc(OC)c(OC)c3c2c1cc1cc(OC)c(OC)cc13 | – | 12µM | – | · | – | ?
CCOC(=O)c1nn(-c2ccccc2C)c(=O)cc1OCC(=O)Nc1cccc(OC)c1 | – | – | – | – | – | –
Cc1cc(CNC(=O)COc2ccc(F)cc2)c2ccccc2n1 | – | 21µM | – | – | ? | ?
COc1ccc(C2c3c(nc(CCCc4ccccc4)[nH]c3=O)Oc3ccc4ccccc4c32)cc1OC (stereo not given) | · | · | · | – | · | ·
CC(C)C[C@H]1COc2cccc(N3CCN(Cc4ccccc4F)CC3)c2S(=O)(=O)N1 | · | 18µM | – | · | · | ?

Source: PubChem
